These results are taken from PubChem BioAssay (NCATS).

Assay [1] in a line: Quantitative High-Throughput drug screen in 47 multiple myeloma cell lines against the NCATS MIPE library collection: SKMM1_PLB cell viability assay (AID 1919863). Further: nearly all actives have a fitted effect of over 35% in size. To be noted: SKMM1 myeloma viability, CellTiter-Glo ATP, 48 h; viability: hits give low values. The method, boiled down:
(§1)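 MIPE 4.0 approved/investigational drugs; 500 cells/well; 48 h 37 °C humidified 5% CO2; CTG luminescence readout; DMSO = 100%, media = 0% viability.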
(ATP-based viability assays read luminescence as a measure of living cells.)

Assay [2] is described as follows: Quantitative High-Throughput drug screen in 47 multiple myeloma cell lines against the NCATS MIPE library collection: XG1_PLB cell viability assay (AID 1919866). Further: nearly all actives have a fitted effect of over 35% in size. An outline of the steps: as §1
Assay [3] is described as follows: Quantitative High-Throughput drug screen in 47 multiple myeloma cell lines against the NCATS MIPE library collection: PE2_PLB cell viability assay (AID 1919869). Further: nearly all actives have a fitted effect of over 35% in size. The method, boiled down: as §1
Assay [4] can be described thus: Quantitative High-Throughput drug screen in 47 multiple myeloma cell lines against the NCATS MIPE library collection: RPMI8226_ATCC cell viability assay (AID 1919871). Further: nearly all actives have a fitted effect of over 30% in size. The method, boiled down:
as §1

Assay [5] in a line: Quantitative High-Throughput drug screen in 47 multiple myeloma cell lines against the NCATS MIPE library collection: PCM6_Riken cell viability assay (AID 1919870). Further: nearly all actives have a fitted effect of over 30% in size. An outline of the steps: as §1
A short description of assay [6]: Quantitative High-Throughput drug screen in 47 multiple myeloma cell lines against the NCATS MIPE library collection: OPM2_DSMZ cell viability assay (AID 1919872). Further: nearly all actives have a fitted effect of over 30% in size. The method, boiled down:
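CellTiter-Glo luminescence (ATP) after 48 h compound exposure, 37C/5% CO2; 500 cells/well; MIPE 4.0 approved/investigational drugs pinned in; DMSO = 100%, media only = 0% viability.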

Assay [7] can be described thus: Quantitative High-Throughput drug screen in 47 multiple myeloma cell lines against the NCATS MIPE library collection: U266_ATCC cell viability assay (AID 1919864). Further: nearly all actives have a fitted effect of over 35% in size. An outline of the steps: as §1
Assay [8] is described as follows: Quantitative High-Throughput drug screen in 47 multiple myeloma cell lines against the NCATS MIPE library collection: XG6_PLB cell viability assay (AID 1919865). Further: nearly all actives have a fitted effect of over 40% in size. An outline of the steps: as §1
Assay [9] is described as follows: Quantitative High-Throughput drug screen in 47 multiple myeloma cell lines against the NCATS MIPE library collection: UTMC2_PLB cell viability assay (AID 1919868). Further: nearly all actives have a fitted effect of over 55% in size. To be noted: CellTiter-Glo ATP luminescence, 48 h; viability (% of DMSO control): at 45.8 µM (top of the series). The method, boiled down:
as §1

The nature of assay [10]: Quantitative High-Throughput drug screen in 47 multiple myeloma cell lines against the NCATS MIPE library collection: VP6_DJ cell viability assay (AID 1919867). Further: nearly all actives have a fitted effect of over 40% in size. The method, boiled down: as §1

The structures appear in SMILES notation. Inconclusive results are not listed. Values without a mark were called inactive. The source made the active and inactive calls. The call rests on the fitted dose curve; in most records, active means well fitted cell-killing curve with a large enough effect; inconclusive means small, poorly fitted or top-dose-only effect, or effect the other way; inactive means no such curve, though single readings can be large or run the other way.
Potency means the concentration at half of the fitted maximal effect.

Take `CN(C)c1nc(Cc2ccc(NC(=O)c3ccc(C(F)(F)F)cc3)cc2)nc(N(C)C)c1CC(=O)O`: in assay [1], the viability – broadly, a read-out of living cells in per cent, often relative to untreated cells – was 127%. Moreover, the Potency entry in assay [2] and in assay [3] was “inactive” each time. Besides, the Potency in [4] was 6.62 µM (active).
Turning to `O=C(O)c1ccc(O)c2ncc(N3CCOCC3)cc12`, the Potency in assay [1] was 18.7 µM (active); in assay [3], 16.6 µM (active). The Potency entry in assay [5] and in [6] was “inactive” throughout.
For the compound `CC(=O)N1CCN(c2ccc(OCc3nn(C)c(C)c3-c3cccc4c(CCCOc5cc(C)c(Cl)c(C)c5)c(C(=O)O)n(Cc5cccnc5)c34)cc2)CC1`, the Potency in assay [7] was 20.9 µM (active); in assay [8], 5.9 µM (active); in assay [2], 5.9 µM (active); in assay [9] it was 7.43 µM (active); in [5] it was 16.6 µM (active). Also, the Potency entry in assay [6] was “inactive”.
`CCCC1OC2C[C@@H]3[C@H]4CCC5=CC(=O)C=C[C@]5(C)[C@H]4C(O)C[C@]3(C)[C@]2(C(=O)CO)O1` (stereo partly specified): in [7], the Potency is 16.6 µM (active). For the same compound, the Potency result in assay [8], in assay [2], in assay [10] and in assay [3] was “inactive” in each case.
For `O=C(c1ccc(C=Cc2n[nH]c3ccccc23)cc1)N1CCNCC1`, the Potency in assay [7] is 18.7 µM (active); in assay [8], 14.8 µM (active); in [2] it was 0.833 µM (active); in assay [10], 3.72 µM (active); in assay [9], 0.332 µM (active); in assay [3], 5.9 µM (active). In addition, the Potency in [6] was 10.5 µM (active).
On to `NC(N)=Nc1nc(CSCCC(N)=NS(N)(=O)=O)cs1`, for which the Potency is 20.9 µM (active) in assay [7]; 6.62 µM (active) in assay [8]; 14.8 µM (active) in assay [2]; 9.35 µM (active) in assay [9]; 20.9 µM (active) in assay [3]; 14.8 µM (active) in [5]. For the same compound, the Potency result in assay [4] was “inactive”.
Regarding `C[C@@H](N)c1ccc(C(=O)Nc2ccnc3[nH]ccc23)cc1`, the Potency in assay [7] was 16.6 µM (active); in assay [8], 20.9 µM (active); in [10] it was 26.4 µM (active); in assay [9], 16.6 µM (active); in assay [3] it was 26.4 µM (active); in assay [5], 16.6 µM (active). Further, the Potency result in [4] and in assay [6] was “inactive” throughout.
For the compound `CN(C)CC[C@H](CSc1ccccc1)Nc1ccc(S(=O)(=O)NC(=O)c2ccc(N3CCN(Cc4ccccc4-c4ccc(Cl)cc4)CC3)cc2)cc1[N+](=O)[O-]`, the Potency in [7] is 14.8 µM (active); in [8] it was 3.72 µM (active); in assay [10], 2.64 µM (active); in assay [9] it was 1.18 µM (active); in [3] it was 1.48 µM (active); in [5] it was 0.0526 µM (active). For the same compound, the Potency in assay [4] was 4.18 µM (active).
For `Cc1ccc(C2=Nc3ccc(Cl)cc3OC2)cc1`, the Potency in assay [7] was 9.35 µM (active); in [8] it was 7.43 µM (active); in assay [5], 7.43 µM (active); in assay [4], 1.87 µM (active). Besides, the Potency result in assay [2], in [3] and in assay [6] was “inactive” throughout.
`CCN1CCN(c2ccc(Nc3cc(N(C)C(=O)Nc4c(Cl)c(OC)cc(OC)c4Cl)ncn3)cc2)CC1`: the Potency result in assay [7] and in assay [4] was “inactive” throughout. The Potency in assay [8] was 6.62 µM (active); in [2], 11.8 µM (active); in [10], 23.5 µM (active); in assay [6] it was 0.209 µM (active).
As for `CCNC(=O)CCCC=CC[C@@H]1[C@H](C=CC(O)CCc2ccccc2)[C@@H](O)C[C@@H]1O` (stereo partly specified), the Potency result in assay [7], in assay [8], in [2], in assay [10] and in assay [9] was “inactive” in each case. Besides, the Potency in [4] is 16.6 µM (active).
In the case of `NC(=O)c1nnn(Cc2cc(Cl)c(C(=O)c3ccc(Cl)cc3)c(Cl)c2)c1N`, the Potency in [7] was 16.6 µM (active); in [8], 18.7 µM (active); in assay [2] it was 20.9 µM (active); in [10], 20.9 µM (active); in assay [3] it was 23.5 µM (active); in assay [4] it was 14.8 µM (active).
As for `CN1CCN(c2ncc(-c3cc(Cl)cc(Cl)c3Cl)c(N)n2)CC1`, the Potency in [7] is 26.4 µM (active); in assay [8], 7.43 µM (active); in [2], 7.43 µM (active). The Potency result in [9] and in assay [4] was “inactive” each time.
For `N#CC(=C1Nc2ccccc2S1)c1ccnc(OCc2ccc(CN3CCOCC3)cc2)n1`, the Potency in [7] was 5.26 µM (active); in assay [8], 1.18 µM (active); in [2], 1.18 µM (active); in assay [3], 5.26 µM (active).
With `COc1ccc2cc1Oc1ccc(cc1)C[C@H]1c3cc(c(OC)cc3CCN1C)Oc1c(OC)c(OC)cc3c1[C@H](C2)N(C)CC3`, the Potency in assay [7] was 18.7 µM (active); in assay [8], 14.8 µM (active); in assay [2], 10.5 µM (active); in assay [10], 11.8 µM (active); in [4], 6.62 µM (active). In addition, the Potency entry in assay [6] was “inactive”.
For `O=C1C(c2c(O)[nH]c3ccccc23)=Nc2ccccc21`, the Potency in [7] was 1.66 µM (active); in assay [8], 0.296 µM (active); in [2], 0.418 µM (active); in [3], 1.66 µM (active). In addition, the Potency entry in [9] and in [6] was “inactive” throughout.
For `COc1ccc(-c2oc3c(CC=C(C)C)c(O)cc(O)c3c(=O)c2O)cc1`, the Potency in [7] was 16.6 µM (active); in [8] it was 6.62 µM (active); in assay [10] it was 5.26 µM (active); in assay [5], 7.43 µM (active); in assay [4] it was 20.9 µM (active). The Potency result in [3] and in assay [6] was “inactive” throughout.
As to `CC(=O)O[C@]1(C(C)=O)CC[C@H]2[C@@H]3C=C(Cl)C4=CC(=O)[C@@H]5C[C@H]5[C@]4(C)[C@@H]3CC[C@@]21C`, the Potency was 8.33 µM (active) in [7], 4.18 µM (active) in assay [8], 7.43 µM (active) in [2] and 11.8 µM (active) in assay [3]. In assay [6], the Potency entry is “inactive”.
